# In PubChem BioAssay (EPA / NIEHS):
# Several values for one entry are separate records, joined by “and”; a condition that tells them apart may be missing. Identical values can stand only once. Results filed as inconclusive are left out. A structure can be active in one record and inactive in another. Activity calls are given as the source filed them. Rule for the calls: active = hit-call score of the fitted dose curve at least 0.9, where 1 is the maximum; inconclusive = response in the unintended direction; inactive = score below 0.9.
# Experiments:
# [1] = biological target: human Protein Tyrosine Phosphatase Receptor Type M (PTPRM), PTPRM (gene 5797) (UniProt P28827); experiment: NVS_ENZ_hPTPRM: NovaScreen (NVS) Enzymatic Assay for human Protein Tyrosine Phosphatase Receptor Type M (PTPRM) (AID 2283215)
# Procedure, shortened: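 Read-out is fluorescence after electrophoretic separation of substrate and product, taken 1.33 h post-dosing with recombinant enzyme. Compounds screened at 25 uM in duplicate, then concentration series for actives; activity as signal loss relative to DMSO.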
# [2] = biological target: human SRC Proto-Oncogene, Non-receptor Tyrosine Kinase (SRC), SRC (gene 6714) (UniProt P12931); experiment: NVS_ENZ_hSRC: NovaScreen (NVS) Enzymatic Assay for human SRC Proto-Oncogene, Non-receptor Tyrosine Kinase (SRC) (AID 2283223)
# Procedure, shortened: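 Compounds passing 30% inhibition at 25 uM (duplicate) were titrated to a top concentration of 50 uM. Enzyme activity read by fluorescence with mobility-shift substrate/product separation after 1 h; DMSO baseline.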
# [3] = biological target: human Tropomyosin Receptor Kinase A (TRKA), NTRK1 (gene 4914) (UniProt P04629); experiment: NVS_ENZ_hTrkA: NovaScreen (NVS) Enzymatic Assay for human Tropomyosin Receptor Kinase A (TRKA) (AID 2283224)
# Procedure, shortened: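 Compounds were screened at 25 uM in duplicate, then concentration series to a 50 uM top for those meeting threshold (e.g. 30% inhibition). Enzyme was recombinant human TrkA, incubated 1 h. Product formation was quantified by fluorescence after mobility-shift separation.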
# [4] = biological target: human Vascular Endothelial Growth Factor Receptor 1 (VEGFR1), FLT1 (gene 2321) (UniProt P17948); experiment: NVS_ENZ_hVEGFR1: NovaScreen (NVS) Enzymatic Assay for human Vascular Endothelial Growth Factor Receptor 1 (VEGFR1) (AID 2283226)
# Procedure, shortened: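 Kinase activity of recombinant human VEGFR1 was read by fluorescence after electrophoretic separation of product from substrate, 1 h post-dosing; initial duplicate single-point testing at 25 uM, followed by concentration-series follow-up, with DMSO as baseline.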
# [5] = biological target: human Protein Tyrosine Phosphatase Receptor Type F (PTPRF), PTPRF (gene 5792) (UniProt P10586); experiment: NVS_ENZ_hPTPRF: NovaScreen (NVS) Enzymatic Assay for human Protein Tyrosine Phosphatase Receptor Type F (PTPRF) (AID 2283213)
# Procedure, shortened: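 Cell-free fluorescence enzyme assay with recombinant protein and substrate; product separated by electrophoretic mobility shift. Read 1 h after dosing, single 25 uM duplicate screen, then concentration-response up to 50 uM; loss of signal vs DMSO.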
# [6] = biological target: human Sirtuin 1 (SIRT1), SIRT1 (gene 23411) (UniProt Q96EB6); experiment: NVS_ENZ_hSIRT1: NovaScreen (NVS) Enzymatic Assay for human Sirtuin 1 (SIRT1) (AID 2283219)
# Procedure, shortened: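 Cell-free recombinant SIRT1 with a fluorescent substrate; substrate and product separated by electrophoretic mobility shift and read by fluorescence intensity, 1 h after dosing. Primary screen at 25 uM in duplicate; hits re-run in concentration-response up to 50 uM, relative to DMSO.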
# [7] = biological target: human Rho Associated Coiled-coil Containing Protein Kinase 1 (ROCK1), ROCK1 (gene 6093) (UniProt Q13464); experiment: NVS_ENZ_hROCK1: NovaScreen (NVS) Enzymatic Assay for human Rho Associated Coiled-coil Containing Protein Kinase 1 (ROCK1) (AID 2283214)
# Procedure, shortened: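 Compounds first run in duplicate at 25 uM against recombinant human ROCK1, then followed in concentration series. Kinase activity was read 1 h post-dosing by fluorescence with mobility-shift separation, as signal loss relative to DMSO.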
# [8] = biological target: human Sirtuin 2 (SIRT2), SIRT2 (gene 22933) (UniProt Q8IXJ6); experiment: NVS_ENZ_hSIRT2: NovaScreen (NVS) Enzymatic Assay for human Sirtuin 2 (SIRT2) (AID 2283217)
# Procedure, shortened: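 Single-point duplicate screen at 25 uM, then concentration-response (max 50 uM) for chemicals passing threshold. Enzyme activity of recombinant human SIRT2 measured after 1 hr by fluorescence with mobility-shift separation of product; DMSO baseline.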
# [9] = biological target: human Sirtuin 3 (SIRT3), SIRT3 (gene 23410) (UniProt Q9NTG7); experiment: NVS_ENZ_hSIRT3: NovaScreen (NVS) Enzymatic Assay for human Sirtuin 3 (SIRT3) (AID 2283222)
# Procedure, shortened: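 Cell-free enzyme assay with recombinant protein and fluorescent substrate, product separated by electrophoretic mobility shift; read 1 hour after dosing. Screened in duplicate at 25 uM, then singleton concentration-response up to 50 uM; loss of signal versus DMSO.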
# [10] = biological target: rabbit Imidazoline 2 Central (I2C), CKB (gene 100009085) (UniProt P00567); experiment: NVS_ENZ_rabI2C: NovaScreen (NVS) Enzymatic Assay for rabbit Imidazoline 2 Central (I2C) (AID 2283228)
# Procedure, shortened: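 Rabbit brain membranes, cell-free; readout by filter-based scintillation counting 1.5 hours after dosing, loss of signal vs DMSO. Initial duplicate test at 25 uM, then concentration-response with 50 uM top concentration.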
# Sequence of human Rho Associated Coiled-coil Containing Protein Kinase 1 (ROCK1), ROCK1 (gene 6093) (Q13464 whole entry, looked up): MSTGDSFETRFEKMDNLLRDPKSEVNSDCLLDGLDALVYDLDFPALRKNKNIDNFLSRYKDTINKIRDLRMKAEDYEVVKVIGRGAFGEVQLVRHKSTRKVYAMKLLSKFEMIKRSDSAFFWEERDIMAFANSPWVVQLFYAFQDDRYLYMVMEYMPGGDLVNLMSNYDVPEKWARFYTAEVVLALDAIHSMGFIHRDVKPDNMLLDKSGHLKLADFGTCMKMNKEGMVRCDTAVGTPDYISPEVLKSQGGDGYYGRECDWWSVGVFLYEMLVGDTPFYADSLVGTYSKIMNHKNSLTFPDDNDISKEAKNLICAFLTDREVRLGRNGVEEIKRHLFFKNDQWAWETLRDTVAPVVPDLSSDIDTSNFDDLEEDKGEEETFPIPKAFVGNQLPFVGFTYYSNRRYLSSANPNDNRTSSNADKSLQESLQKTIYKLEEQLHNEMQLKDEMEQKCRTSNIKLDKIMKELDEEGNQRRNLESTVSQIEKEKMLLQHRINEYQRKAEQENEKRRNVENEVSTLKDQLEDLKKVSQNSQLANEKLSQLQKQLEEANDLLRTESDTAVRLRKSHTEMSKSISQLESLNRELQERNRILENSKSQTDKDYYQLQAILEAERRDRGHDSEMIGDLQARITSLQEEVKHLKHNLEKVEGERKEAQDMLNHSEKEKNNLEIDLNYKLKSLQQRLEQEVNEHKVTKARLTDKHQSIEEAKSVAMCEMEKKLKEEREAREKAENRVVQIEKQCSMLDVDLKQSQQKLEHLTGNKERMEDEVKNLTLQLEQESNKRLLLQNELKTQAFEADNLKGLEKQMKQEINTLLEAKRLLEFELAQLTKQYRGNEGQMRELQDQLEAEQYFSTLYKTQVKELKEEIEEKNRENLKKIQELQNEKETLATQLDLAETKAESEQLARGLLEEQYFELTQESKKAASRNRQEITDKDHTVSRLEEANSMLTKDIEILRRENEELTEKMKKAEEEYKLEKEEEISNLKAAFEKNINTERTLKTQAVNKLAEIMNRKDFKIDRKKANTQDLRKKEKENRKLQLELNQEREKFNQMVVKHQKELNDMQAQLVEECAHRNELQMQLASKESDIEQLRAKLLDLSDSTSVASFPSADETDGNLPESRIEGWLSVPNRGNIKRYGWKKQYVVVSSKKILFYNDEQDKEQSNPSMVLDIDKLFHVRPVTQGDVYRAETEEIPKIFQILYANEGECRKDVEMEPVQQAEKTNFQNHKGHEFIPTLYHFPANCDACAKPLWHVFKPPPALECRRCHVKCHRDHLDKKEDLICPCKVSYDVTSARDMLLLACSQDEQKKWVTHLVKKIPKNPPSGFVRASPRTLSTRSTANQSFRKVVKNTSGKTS
# Sequence of rabbit Imidazoline 2 Central (I2C), CKB (gene 100009085) (P00567 whole entry, looked up): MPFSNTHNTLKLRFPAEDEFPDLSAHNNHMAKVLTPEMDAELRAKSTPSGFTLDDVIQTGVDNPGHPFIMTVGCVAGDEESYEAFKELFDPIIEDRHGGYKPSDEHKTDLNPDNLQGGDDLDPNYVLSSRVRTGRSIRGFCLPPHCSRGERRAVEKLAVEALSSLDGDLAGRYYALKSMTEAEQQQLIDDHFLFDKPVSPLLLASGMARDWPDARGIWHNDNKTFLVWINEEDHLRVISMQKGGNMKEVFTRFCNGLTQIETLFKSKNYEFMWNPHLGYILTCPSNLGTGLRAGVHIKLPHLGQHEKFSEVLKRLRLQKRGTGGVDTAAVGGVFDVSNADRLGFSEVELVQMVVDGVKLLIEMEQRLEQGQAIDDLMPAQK
# Sequence of human Protein Tyrosine Phosphatase Receptor Type F (PTPRF), PTPRF (gene 5792) (P10586 whole entry, looked up): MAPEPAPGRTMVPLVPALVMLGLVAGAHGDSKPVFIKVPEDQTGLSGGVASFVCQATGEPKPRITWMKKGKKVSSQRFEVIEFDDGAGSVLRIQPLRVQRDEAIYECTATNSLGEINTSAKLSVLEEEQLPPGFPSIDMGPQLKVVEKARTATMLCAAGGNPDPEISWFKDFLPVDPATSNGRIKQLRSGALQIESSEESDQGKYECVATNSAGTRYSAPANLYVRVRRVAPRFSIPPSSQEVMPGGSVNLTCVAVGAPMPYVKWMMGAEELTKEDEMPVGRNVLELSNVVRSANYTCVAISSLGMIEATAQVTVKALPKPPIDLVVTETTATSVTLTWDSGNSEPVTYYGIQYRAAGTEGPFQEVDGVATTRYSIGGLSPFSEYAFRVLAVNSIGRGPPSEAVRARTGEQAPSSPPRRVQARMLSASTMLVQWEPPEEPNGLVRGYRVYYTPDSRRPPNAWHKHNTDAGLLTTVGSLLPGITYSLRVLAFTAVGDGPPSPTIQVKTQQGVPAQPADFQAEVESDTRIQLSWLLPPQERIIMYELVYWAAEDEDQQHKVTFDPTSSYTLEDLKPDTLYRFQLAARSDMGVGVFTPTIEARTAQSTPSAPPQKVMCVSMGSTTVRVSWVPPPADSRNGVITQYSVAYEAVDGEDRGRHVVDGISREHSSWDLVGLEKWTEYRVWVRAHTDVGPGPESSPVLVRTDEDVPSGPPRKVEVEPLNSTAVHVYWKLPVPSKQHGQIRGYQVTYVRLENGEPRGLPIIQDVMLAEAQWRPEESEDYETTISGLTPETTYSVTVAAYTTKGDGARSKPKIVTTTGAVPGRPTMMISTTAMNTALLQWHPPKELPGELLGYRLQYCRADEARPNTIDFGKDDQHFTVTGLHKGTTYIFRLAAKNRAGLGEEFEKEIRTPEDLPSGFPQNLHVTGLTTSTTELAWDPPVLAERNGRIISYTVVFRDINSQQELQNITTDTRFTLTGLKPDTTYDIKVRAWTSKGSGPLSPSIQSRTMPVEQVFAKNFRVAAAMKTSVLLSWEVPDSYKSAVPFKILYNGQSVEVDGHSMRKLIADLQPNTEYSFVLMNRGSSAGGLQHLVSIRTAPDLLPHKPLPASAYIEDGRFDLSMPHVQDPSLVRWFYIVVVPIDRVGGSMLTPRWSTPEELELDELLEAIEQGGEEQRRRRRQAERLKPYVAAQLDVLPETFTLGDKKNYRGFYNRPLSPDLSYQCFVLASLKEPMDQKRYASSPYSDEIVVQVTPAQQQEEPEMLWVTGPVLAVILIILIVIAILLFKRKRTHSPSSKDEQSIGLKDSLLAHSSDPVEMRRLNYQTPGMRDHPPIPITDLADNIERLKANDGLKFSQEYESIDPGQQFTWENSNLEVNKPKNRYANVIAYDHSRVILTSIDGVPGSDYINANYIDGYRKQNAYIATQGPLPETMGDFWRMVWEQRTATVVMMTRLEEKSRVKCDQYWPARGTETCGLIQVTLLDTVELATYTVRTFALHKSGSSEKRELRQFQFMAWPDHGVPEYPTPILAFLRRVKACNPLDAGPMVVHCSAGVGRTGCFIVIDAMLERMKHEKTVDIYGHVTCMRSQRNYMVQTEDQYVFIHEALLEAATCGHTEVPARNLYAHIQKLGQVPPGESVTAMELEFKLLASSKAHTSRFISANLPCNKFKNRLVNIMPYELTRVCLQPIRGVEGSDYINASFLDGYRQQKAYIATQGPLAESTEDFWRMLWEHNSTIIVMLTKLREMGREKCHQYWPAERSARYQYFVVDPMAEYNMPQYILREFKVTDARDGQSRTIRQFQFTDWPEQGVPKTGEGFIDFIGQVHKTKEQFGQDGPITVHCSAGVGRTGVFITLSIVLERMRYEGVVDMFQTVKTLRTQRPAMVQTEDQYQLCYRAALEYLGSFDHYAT
# Sequence of human Sirtuin 1 (SIRT1), SIRT1 (gene 23411) (Q96EB6 whole entry, looked up): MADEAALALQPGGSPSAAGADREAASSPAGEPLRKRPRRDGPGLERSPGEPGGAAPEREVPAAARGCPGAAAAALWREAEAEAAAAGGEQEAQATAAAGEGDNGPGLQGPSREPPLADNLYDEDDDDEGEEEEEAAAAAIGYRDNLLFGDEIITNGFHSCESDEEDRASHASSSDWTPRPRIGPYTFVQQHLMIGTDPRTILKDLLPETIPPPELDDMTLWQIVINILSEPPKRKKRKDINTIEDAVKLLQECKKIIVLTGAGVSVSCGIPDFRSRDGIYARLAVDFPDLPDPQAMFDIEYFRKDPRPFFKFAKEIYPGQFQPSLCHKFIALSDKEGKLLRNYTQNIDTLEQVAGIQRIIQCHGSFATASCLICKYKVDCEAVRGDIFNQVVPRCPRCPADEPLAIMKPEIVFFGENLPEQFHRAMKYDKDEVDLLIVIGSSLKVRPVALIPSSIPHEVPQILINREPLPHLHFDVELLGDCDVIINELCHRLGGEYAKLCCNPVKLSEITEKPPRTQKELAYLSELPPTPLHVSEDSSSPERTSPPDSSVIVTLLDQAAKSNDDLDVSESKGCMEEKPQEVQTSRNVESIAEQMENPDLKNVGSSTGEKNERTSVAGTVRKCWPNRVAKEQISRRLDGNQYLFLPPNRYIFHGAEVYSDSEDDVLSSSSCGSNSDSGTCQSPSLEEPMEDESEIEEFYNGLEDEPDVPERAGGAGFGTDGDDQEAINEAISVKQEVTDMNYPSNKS
# Sequence of human Sirtuin 2 (SIRT2), SIRT2 (gene 22933) (Q8IXJ6 whole entry, looked up): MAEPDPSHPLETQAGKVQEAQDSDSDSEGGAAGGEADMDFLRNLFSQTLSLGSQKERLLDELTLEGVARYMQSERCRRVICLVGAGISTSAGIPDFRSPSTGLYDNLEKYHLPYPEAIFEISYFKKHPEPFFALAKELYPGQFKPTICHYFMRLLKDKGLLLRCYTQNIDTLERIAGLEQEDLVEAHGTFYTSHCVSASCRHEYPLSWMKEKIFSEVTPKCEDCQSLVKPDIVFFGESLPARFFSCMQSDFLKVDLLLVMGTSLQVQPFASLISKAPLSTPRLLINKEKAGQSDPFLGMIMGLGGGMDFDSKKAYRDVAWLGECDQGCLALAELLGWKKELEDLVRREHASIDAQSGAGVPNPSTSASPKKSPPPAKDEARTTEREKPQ
structure (smiles),measurement,setting,value
CCCN(CCC)c1c([N+](=O)[O-])cc(C(F)(F)F)c(N)c1[N+](=O)[O-],outcome,[1],inactive
O=C(c1ccc(O)cc1O)c1ccc(O)cc1O,AC50,[2],15 µM (active)
same,AC50,[3],25 µM (active)
same,AC50,[4],25 µM (active)
CCCOC(=O)NCCCN(C)C,outcome,[5],inactive
N#CSCSc1nc2ccccc2s1,outcome,[5],inactive
same,AC50,[6],10.7 µM (active)
O=C(Nc1ccc([N+](=O)[O-])cc1Cl)c1cc(Cl)ccc1O,outcome,[1],inactive
CSC(=O)c1cccc2nnsc12,outcome,[7],inactive
COCCO,outcome,[4],inactive
CC(C)(c1ccc(O)cc1)c1ccc(O)cc1,outcome,[7],inactive
same,outcome,[6],inactive
same,AC50,[3],15.4 µM (active)
same,outcome,[4],inactive
Oc1ccc(C(c2ccc(O)cc2)C(Cl)(Cl)Cl)cc1,AC50,[1],46.5 µM (active)
same,AC50,[8],17 µM (active)
same,AC50,[9],19.4 µM (active)
same,AC50,[3],15 µM (active)
CC1(C)C(C=C(Cl)Cl)C1C(=O)OCc1cccc(Oc2ccccc2)c1 (stereo unspecified),outcome,[8],inactive
O=C(O)C1(C(=O)Nc2ccc(Cl)cc2Cl)CC1,outcome,[5],inactive
same,AC50,[1],12.4 µM (active)
COc1nc(C)nc(NC(=O)NS(=O)(=O)c2ccccc2OCCCl)n1,outcome,[1],inactive
C=CCOC(Cn1ccnc1)c1ccc(Cl)cc1Cl (stereo unspecified),AC50,[8],15.1 µM (active)
same,AC50,[10],25 µM (active)
CC(C)CCCCCCc1ccc(O)cc1,outcome,[5],inactive
same,outcome,[7],inactive
same,outcome,[1],inactive
same,outcome,[6],inactive
same,outcome,[3],inactive
S=C(S)NCCNC(=S)S.[Mn+2].[S-]C([S-])=NCCN=C([S-])[S-].[Zn+2],AC50,[5],1.38 µM (active) and 1.98 µM (active)
same,outcome,[5],inactive
same,outcome,[7],inactive
same,AC50,[8],4.58 µM (active)
same,outcome,[8],inactive
same,AC50,[6],3.63 µM (active) and 4.01 µM (active) and 3.03 µM (active)
same,AC50,[9],25 µM (active)
same,outcome,[9],inactive
same,AC50,[2],1.47 µM (active)
same,AC50,[3],22.1 µM (active)
same,AC50,[4],7.01 µM (active)
same,outcome,[4],inactive
same,AC50,[10],1.34 µM (active)
same,outcome,[10],inactive
CCCCC(CC)CN1C(=O)C2C3C=CC(C3)C2C1=O (stereo unspecified),outcome,[10],inactive
c1ccc2[nH]c(-c3cscn3)nc2c1,AC50,[2],25 µM (active)
same,AC50,[3],8.41 µM (active)
same,AC50,[10],4.07 µM (active)
S=C([S-])NCCNC(=S)[S-].[Mn+2],AC50,[5],6.35 µM (active)
same,AC50,[1],8.13 µM (active)
same,AC50,[8],14.1 µM (active)
same,AC50,[6],15.4 µM (active)
same,AC50,[9],7.6 µM (active)
same,outcome,[10],inactive
O=C(O)c1ccccc1,outcome,[8],inactive
Cc1nn(C)c(Oc2ccccc2)c1C=NOCc1ccc(C(=O)OC(C)(C)C)cc1,AC50,[8],6.6 µM (active)
CN(C)C(=O)Nc1ccc(Cl)c(Cl)c1,outcome,[5],inactive
